From PubChem
Hits are enriched below; roughly 7.3% of the tested compounds scored in any of these assays.
VP16 counter: Gal4-VP16 reporter inhibition counter-screen; Drosophila S2 Gal4-VP16 UAS-luciferase, luminescence, 20 h; Potency, µM (highest dose often 53.6 µM), usual class: inhibitors; 3.5% of 310,000 active; AID 2546;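 further: Gal4-VP16 expression switched on by copper sulfate through the metallothionein promoter; nearly all actives have a fitted effect of over 50% in size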
RORgamma inh: ROR gamma (mouse) transcription inhibition | AID 2551 | Drosophila S2 Gal4-RORgamma UAS-luciferase reporter, 20 h | 5.4% of 310,000 active | P51450 | Potency, µM (highest dose often 53.6 µM), most hits filed as inhibitors; further: nearly all actives have a fitted effect of over 60% in size
Target sequence (P51450 whole entry, looked up, the tested form may be a part): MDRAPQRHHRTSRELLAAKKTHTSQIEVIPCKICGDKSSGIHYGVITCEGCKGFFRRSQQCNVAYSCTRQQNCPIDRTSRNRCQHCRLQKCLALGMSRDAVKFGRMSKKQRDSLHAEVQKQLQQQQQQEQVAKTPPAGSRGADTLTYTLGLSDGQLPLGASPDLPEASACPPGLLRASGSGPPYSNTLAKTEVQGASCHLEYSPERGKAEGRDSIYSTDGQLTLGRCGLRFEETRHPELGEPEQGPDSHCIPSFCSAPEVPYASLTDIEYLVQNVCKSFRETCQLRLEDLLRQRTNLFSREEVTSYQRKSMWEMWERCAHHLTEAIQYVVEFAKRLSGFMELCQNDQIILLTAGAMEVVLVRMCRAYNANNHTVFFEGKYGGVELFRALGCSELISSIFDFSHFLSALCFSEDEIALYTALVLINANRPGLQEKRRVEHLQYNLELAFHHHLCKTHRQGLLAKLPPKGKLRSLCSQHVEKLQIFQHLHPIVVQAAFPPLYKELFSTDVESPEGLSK
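A Gal4/UAS one-hybrid system in insect cells: metallothionein-promoter Gal4–ROR gamma fusion plus Photinus luciferase reporter. Copper sulfate 700 uM final, 20 hr ambient incubation, luminescent detection after 10 min with reagent.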
Tau fluor cs: counter-screen for tau fibril formation inhibitors | tau K18 P301L Alexa594 fluorescence, heparin fibrillization | Potency, µM (top dose mostly 57.7 µM) | 0.93% of 280,000 active | AID 1463; further: nearly all actives have a fitted effect of over 55% in size
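Human tau K18 P301L (15 uM unlabeled, 0.24 uM Alexa 594-labeled) in 100 mM sodium acetate pH 7 with 20 uM heparin, 6 hr at 37 C. ThT 30 uM added, 1 hr ambient; Alexa 594 FP and total fluorescence read at 555/632 nm.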
Tau FP inhib: inhibitors of human tau fibril formation. 0.39% of 280,000 active. Potency, µM (series often up to 57.7 µM), hits mostly inhibitors. K18 P301L tau heparin fibrillization, Alexa594 FP, 6 h. P10636; further: nearly all actives have a fitted effect of over 55% in size
Target sequence (P10636 561-689 P618L limits assumed): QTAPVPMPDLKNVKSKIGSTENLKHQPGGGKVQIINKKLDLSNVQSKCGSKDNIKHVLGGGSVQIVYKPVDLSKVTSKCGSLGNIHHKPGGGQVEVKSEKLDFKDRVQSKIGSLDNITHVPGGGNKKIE
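Compound effects on tau fibrillization are measured by Alexa 594 fluorescence polarization (ex 555, em 632 nm). K18 P301L tau is used at 15 uM with 0.24 uM labeled tracer, and 20 uM heparin induces aggregation over 6 hr at 37 C.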
Tau fibril ThT: tau fibrillization inhibition (ThT binding); recombinant tau K18 P301L, heparin-induced fibrillization, ThT fluorescence; Potency, µM (highest dose often 57.4 µM), most hits filed as inhibitors; 2.1% of 270,000 active; AID 1460; further: nearly all actives have a fitted effect of over 55% in size
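ThT emission at 510 nm, taken 1 hr after adding 30 uM dye, quantifies aggregates formed when 20 uM heparin acts on human tau K18 P301L for 6 hr at 37 C.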
Of the large screens only hits and unclear results are named; the others gave an inactive call; [ ] = dose if it differs, or a comment. The call rests on the fitted dose curve; in most records, active means well fitted curve in the direction sought with a large enough effect; inconclusive means small, poorly fitted or top-dose-only effect, or another doubt; inactive means no such curve, though single readings can be large; an effect the other way counts as inactive or inconclusive.

Cc1cccc(Nc2nc(N3CCCCC3)nc(N3CCCCC3)n2)c1	none
O=c1[nH]c(=S)[nH]c2nc(-c3cccs3)cc(C(F)(F)F)c12	RORgamma inh 11µM (no result: Tau fluor cs, Tau FP inhib, Tau fibril ThT)
CCCCC(=O)NC(c1ccc(N(C)C)cc1)c1ccc2cccnc2c1O (centres undefined)	VP16 counter 3.16µM, RORgamma inh 5.01µM (no result: Tau fluor cs, Tau FP inhib, Tau fibril ThT)
Cc1ccc(C2Nc3ccccc3-c3nc4ccccc4n32)o1 (centres undefined)	RORgamma inh inconclusive, Tau fluor cs 32µM[quencher], Tau FP inhib inconclusive, Tau fibril ThT inconclusive
O=C(Nc1ccc2c(c1)OCO2)[C@@H]1[C@@H]2C(=O)N(C3CCCCC3)C(=O)[C@@H]2C2c3ccccc3C=CN21 (some centres undefined)	Tau fluor cs inconclusive, Tau fibril ThT inconclusive
O=C(Cn1cnc2ccccc21)Nc1ccc(SC(F)F)cc1	VP16 counter 7.94µM, RORgamma inh 3.98µM
Cc1ccc(-n2ncc(C(=O)NCc3ccccc3)c2C2CCN(C(=O)OC(C)(C)C)CC2)cc1	none (no result: VP16 counter, RORgamma inh)
CC(/C=C/c1ccc2c(c1)OCO2)=N\NC(=O)C(O)c1ccccc1 (centres undefined)	none
N#CCCn1cc(C=C(C#N)C#N)c(-c2ccc(-c3ccccc3)cc2)n1	VP16 counter 20µM, RORgamma inh inconclusive
Cc1cccc(-n2nc3c(c2NC(=O)c2ccc(Br)o2)CSC3)c1	RORgamma inh 3.2µM
COC(=O)C1(CC(C)C)C=C2C(=C(C)C(=O)C2C)CN1 (centres undefined)	none
COc1ccc(Nc2ccc(OC)cc2)cc1	Tau fluor cs inconclusive, Tau FP inhib inconclusive, Tau fibril ThT 10µM
Cc1sc2ncnc(NCc3ccccc3)c2c1C	VP16 counter 17.8µM
CN1C(=O)c2ccccc2Sc2ccc(NC(=O)N3CCN(c4ccccc4F)CC3)cc21	Tau fibril ThT inconclusive (no result: VP16 counter, RORgamma inh)
O=C(NCc1cccnc1)/C(=C\c1ccc(-c2ccc(Br)cc2)o1)S(=O)(=O)c1ccccc1	VP16 counter inconclusive, RORgamma inh inconclusive, Tau FP inhib inconclusive, Tau fibril ThT inconclusive
CCOC(=O)c1sc(NC(=O)c2nc(SCC)ncc2Cl)c(C(=O)OCC)c1C	none (no result: VP16 counter, RORgamma inh)
CC(=O)/C(=N\Nc1cccc(Cl)c1)Sc1cccc2cccnc12	VP16 counter inconclusive, RORgamma inh 3.16µM, Tau fibril ThT inconclusive
O=C1Nc2ccc(F)cc2C12Nc1ccccc1-c1nnc(SCc3ccccc3F)nc1O2 (centres undefined)	VP16 counter inconclusive, Tau fluor cs inconclusive, Tau FP inhib inconclusive, Tau fibril ThT 25µM
CCOc1ccc(NS(=O)(=O)c2ccc(C(=O)N3CCN(C(C)=O)CC3)cc2)cc1	VP16 counter 20µM, RORgamma inh inconclusive (no result: Tau fluor cs, Tau FP inhib, Tau fibril ThT)
Cc1nc(-c2cccc(F)c2)sc1CCNC(=O)C(=O)Nc1ccc2c(c1)OCO2	Tau fibril ThT inconclusive (no result: VP16 counter, RORgamma inh)
Oc1ccc(-c2nc3ccccn3c2Nc2ccc3c(c2)OCCO3)cc1	Tau fluor cs inconclusive, Tau fibril ThT inconclusive (no result: VP16 counter, RORgamma inh)
COc1ccc(-c2cc(=O)n(-c3nc4ccccc4[nH]3)[nH]2)cc1	Tau fluor cs inconclusive, Tau fibril ThT 32µM
O=C(CCn1c(=O)c2cccn2c2cccnc21)NCc1ccccc1Br	none (no result: VP16 counter, RORgamma inh)
Nc1cccc2c1C(=O)N(C(=O)c1ccco1)C2=O	none
CC1(C)CC(=O)c2cc(C(=O)Nc3ccc(Br)cc3)c(=O)n(-c3ccc(Cl)cc3)c2C1	none (no result: VP16 counter, RORgamma inh)
CC1=CC[C@@]23CCCN2C(=O)CCC[C@H]3C1	none
CN1CCc2c(sc(NC(=O)c3cc4cc([N+](=O)[O-])ccc4s3)c2C(N)=O)C1	VP16 counter 3.16µM, RORgamma inh 5.62µM, Tau fluor cs inconclusive, Tau fibril ThT 2.24µM
O=Nc1c(O)[nH]c2ccc(F)cc12	none
CCOc1ccc(C(=O)CC(NCc2cccs2)C(=O)O)cc1 (centres undefined)	VP16 counter 13µM, RORgamma inh 4.5µM, Tau FP inhib inconclusive, Tau fibril ThT inconclusive
CCc1ccc(OC(C)C(=O)N2CCC(c3nc4ccccc4s3)CC2)cc1 (centres undefined)	none (no result: VP16 counter, RORgamma inh)
C=CCn1c(CSCc2ccc(F)cc2)n[nH]c1=S	VP16 counter 3.5µM, RORgamma inh 3.2µM (no result: Tau fluor cs, Tau FP inhib, Tau fibril ThT)
COc1cc(NC(=O)c2sc3ncn(CC(=O)N4CCCCC4)c(=O)c3c2C)cc(OC)c1OC	none (no result: Tau fluor cs, Tau FP inhib, Tau fibril ThT)
O=C(NCC(c1cccnc1)N1CCN(c2ccccc2F)CC1)c1ccc(F)cc1 (centres undefined)	none (no result: VP16 counter, RORgamma inh)
Cc1ccccc1Cn1cc(NC(=O)c2cc(C3CC3)on2)cn1	none
NNC(=O)c1cccc(COc2ccccc2Br)c1	VP16 counter inconclusive, RORgamma inh inconclusive, Tau fibril ThT inconclusive
O=C(N/N=C/c1ccc([N+](=O)[O-])o1)c1cc(-c2ccc(-c3ccccc3)cc2)nc2ccccc12	VP16 counter 1.1µM, RORgamma inh 0.71µM
COc1ccc(C2CC3(CC(C)(C)NC(=S)N3)Oc3cc(O)cc(C)c32)cc1 (centres undefined)	VP16 counter inconclusive, RORgamma inh inconclusive, Tau fibril ThT inconclusive
COc1ccc(C2C=C(Nc3ccccc3)C(=O)N2c2ccccc2)cc1OC (centres undefined)	Tau FP inhib inconclusive, Tau fibril ThT 12.6µM
C/C(=N\NC(=S)NCCc1ccccc1)c1ccc(C)cc1	VP16 counter 5.01µM, RORgamma inh 2.82µM
CCc1nnc(NC(=O)CCc2ccc(C)o2)s1	RORgamma inh inconclusive
COc1ccc(N(CC(=O)Nc2ccc(Cc3ccncc3)cc2)S(=O)(=O)c2ccccc2)cc1	none (no result: Tau fluor cs, Tau FP inhib, Tau fibril ThT)
COc1cc(-c2nc3cccc(C)n3c2Nc2ccc3c(c2)OCCO3)ccc1O	Tau fluor cs 18µM[quencher], Tau fibril ThT inconclusive (no result: VP16 counter, RORgamma inh)
Cc1sc2ncnc(NCC3(N4CCOCC4)CCCCC3)c2c1C	Tau fibril ThT inconclusive
Cc1nn(C)c(C(=O)N/N=C/c2ccc(-c3ccccc3)cc2)c1Cl	VP16 counter 11µM, RORgamma inh 8.9µM (no result: Tau fluor cs, Tau FP inhib, Tau fibril ThT)
CCCCCn1c(C(Cc2ccccc2)NC(=O)COC)nc2ccccc21 (centres undefined)	VP16 counter inconclusive, RORgamma inh 31.6µM
Cc1ccccc1CSCCNC(=S)Nc1ccccc1	VP16 counter 7.1µM, RORgamma inh 2.2µM
CCNC(=S)N/N=C(\C)c1ccco1	VP16 counter 13µM, RORgamma inh 4µM
NNC(=O)c1ccc(O)cc1O	VP16 counter 3.2µM, RORgamma inh 1.3µM
COC(=O)[C@@]1(Cc2ccc(F)cc2)[C@@H]2C(=CC(=O)[C@H]2CC(=O)C(=O)N(C)C)CN1C(=O)c1ccccc1	VP16 counter inconclusive, RORgamma inh inconclusive, Tau fibril ThT inconclusive
COc1ccc(-n2c(C)cc(/C=C3\SC(=S)N(Cc4ccco4)C3=O)c2C)cc1	Tau fluor cs inconclusive, Tau fibril ThT inconclusive
CC(C)c1ccc(NC(=O)c2snc3ccc(Cl)cc23)cc1	RORgamma inh inconclusive, Tau fluor cs inconclusive, Tau FP inhib 22µM, Tau fibril ThT inconclusive
CCCCCc1ccc(OCCCC[n+]2ccc(C)cc2)c(CCCCC)c1	VP16 counter 2.82µM, RORgamma inh 2µM, Tau fibril ThT inconclusive
C=CCn1c(CCCOc2ccc(Cl)cc2Cl)n[nH]c1=S	VP16 counter 5.6µM, RORgamma inh 3.5µM
COc1ccccc1NC(=O)c1ccccc1Nc1ccccc1	none (no result: Tau fluor cs, Tau FP inhib, Tau fibril ThT)
Cc1ccc(-n2c(-c3ccncc3)n[nH]c2=S)c(C)c1	VP16 counter inconclusive, RORgamma inh 11µM
